Experimental data from PubChem BioAssay (NCATS).
A number with no mark means an inactive call. Inconclusive results are not listed. Calls of active or inactive are those of the source. Unless noted, the call rests on the fitted dose curve; in most records, active means well fitted curve in either direction with a large enough effect (not every such curve was filed as active); inconclusive means small, poorly fitted or top-dose-only effect, or another doubt; inactive means flat fitted curve, though single readings scatter.

Legend:
[1] = biological target: Lysosomal acid glucosylceramidase (Homo sapiens) (UniProt P04062); assay: Glucocerebrosidase-p2 (AID 348; in the data active means potency below about 10 µM; further: potency means the concentration at half of the fitted maximal effect); conditions: purified GBA, blue fluorogenic substrate, 40 min
Summary of the method: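 Compounds titrated from 0.6 nM upwards against 0.2 nM enzyme in pH 5.9 citric acid/KH2PO4, taurocholate, tween-20; blue fluorogenic substrate 80 uM, 40 min room temperature, stopped and read Ex 365/Em 440 for AC50.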

[2] = AP1 Signaling Pathway (AID 357); conditions: ME-180 AP-1-bla reporter, EGF-induced, beta-lactamase ratio, 5 h; at 7.69 µM (top of the series) unless noted; further: on the % scale 0 is the no-effect control and ±100 the full control effect
Summary of the method: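 AP-1-bla ME-180 cells with beta-lactamase reporter under AP-1 response element, stimulated with EC50 EGF; compounds titrated, 5 hours at 37 degrees Celsius. CCF4 read at 460/530 nm ratio; positive and negative modulators judged by AC50.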

[3] = NFAT Signaling Pathway (AID 444); conditions: Jurkat NFAT-bla M1, carbachol, beta-lactamase ratio, 5 h; at 7.69 µM (top of the series) unless noted;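 further: carbachol stimulus at about its EC50 of 1 µM final; on the % scale 0 is the no-effect control and ±100 the full control effect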
Summary of the method: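 Jurkat cells with NFAT-driven β-lactamase reporter and co-expressed M1 receptor, stimulated with carbachol (final 1 uM, ~EC50), compound titration, 5 h at 37 °C. CCF4 loaded 1 h at RT; 460/530 nm ratio gave %activity and AC50.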

[4] = Stat Signaling Pathway (AID 446); conditions: ME-180 (cervical carcinoma) SIE beta-lactamase reporter, IL-6 stimulated, 5 h; at 7.69 µM (top of the series) unless noted;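 further: ME-180 cervical cancer cells given 40 pM IL-6 alongside compound; SIE-controlled beta-lactamase reporter measured as 460/530 nm FRET emission ratio; on the % scale 0 is the no-effect control and ±100 the full control effect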
Summary of the method: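 IL-6/STAT signaling read in ME-180 cells via an SIE beta-lactamase reporter. Stimulus was 40 pM IL-6 (its AC50) for 5 hrs, so both activation and inhibition register.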

[5] = biological target: Glucocorticoid receptor (Homo sapiens) (UniProt P04150); assay: GR-GFP Redistribution (AID 450;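 active means compounds whose dose series gives a full or clear partial fitted curve of increased nuclear translocation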; further: potency means the concentration at half of the fitted maximal effect); conditions: U2OS GR-GFP nuclear translocation, laser cytometry, 2 h
[6] = biological target: Glucocorticoid receptor (Homo sapiens) (UniProt P04150); assay: GR-EFC Redistribution (AID 451; calls by dose curve; further: potency means the concentration at half of the fitted maximal effect); conditions: CHO-K1 GR-EFC translocation, beta-gal luminescence, 2 h
Summary of the method: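 CHO-K1 cells expressing nuclear EA and GR-ED fragments of b-gal; compounds titrated up to 46 uM final, 2 h at 37 C. GR nuclear translocation read as complemented b-gal luminescence after 1 h RT detection.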

[7] = biological target: Mitogen-activated protein kinase 10 (Mus musculus) (UniProt Q61831); assay: JNK3 AlphaScreen Assay (AID 530); conditions: JNK3 lysate, c-Jun phosphorylation; series mostly up to 57.1 µM;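 further: kinase came from lysate of stimulated human HepG2 cells; signal reports phosphorylation of biotinylated GST-cJun 1-79 at Ser73 with 10 µM ATP; on the % scale 0 is the no-effect control and ±100 the full control effect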
Summary of the method: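 Pre-activated (IL-1β/TNFα) JNK3 in HepG2 lysates phosphorylates biotin-GST-cJun(1-79), 10 uM ATP; anti-phospho-cJun(Ser73) AlphaScreen read at room temperature, pH 7.6 Tris buffer. Compounds pre-incubated 15 min as titrations.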

[8] = biological target: 3',5'-cyclic-AMP phosphodiesterase 4B (Homo sapiens) (UniProt Q07343); assay: qHTS Assay for Inhibitors of PDE-IV (AID 607; active means well fitted activation curve with a large enough effect in the main read-out, with a control signal flat, not every such curve was filed as active; further: % of control where 0% means no effect); conditions: HEK293 ACTOne CNG channel cells, membrane potential fluorescence; series mostly up to 22.9 µM
Summary of the method: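 Live HEK293 cells with a modified cyclic nucleotide-gated (CNG) channel report intracellular cAMP via membrane-potential dye fluorescence (ex 535/em 590 nm). Endogenous PDE-IV was targeted. Compounds were tested at up to 22.9 uM final; RO 20-1724 100 uM served as control.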

[9] = biological target: Cytochrome P450 1A2 (Homo sapiens) (UniProt P05177); assay: p450-cyp1a2 (AID 410; calls by dose curve; further: potency means the concentration at half of the fitted maximal effect;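 on activity change, negative = inhibition: -100% = full effect of reference inhibitor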); conditions: recombinant CYP1A2, luciferin-ME demethylation, luminescence; series mostly up to 11.4 µM
Summary of the method: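 Luminescent readout of luciferin formed from Luciferin-ME by human CYP1A2; data normalized against complete inhibition by 57 uM furafylline. Enzyme 20nM, substrate 100uM at Km, 100mM KPO4 buffer, 60 min reaction at room temperature.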

[10] = biological target: Cytochrome P450 2C19 (Homo sapiens) (UniProt P33261); assay: qHTS Assay for Inhibitors and Substrates of Cytochrome P450 2C19 (AID 899; active means well fitted curve in the direction sought with a large enough effect; an effect the other way counts as inactive or inconclusive; further: nearly all actives have a fitted effect of over 60% in size; further: potency means the concentration at half of the fitted maximal effect); conditions: recombinant CYP2C19, luciferin-H EGE luminescence; series mostly up to 11.4 µM
Summary of the method: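 Signal comes from luciferase acting on luciferin released by CYP2C19-mediated hydroxylation of Luciferin-H EGE, 10uM (KM). Assay mix: 5nM enzyme, 50mM KPO4; 60 min at 37C with NADPH regeneration. Data normalized against 57uM ketoconazole.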

[11] = biological target: Cytochrome P450 2D6 (Homo sapiens) (UniProt P10635); assay: qHTS Assay for Inhibitors and Substrates of Cytochrome P450 2D6 (AID 891; active means well fitted curve in the direction sought with a large enough effect; an effect the other way counts as inactive or inconclusive; further: nearly all actives have a fitted effect of over 60% in size; further: potency means the concentration at half of the fitted maximal effect); conditions: recombinant CYP2D6, luciferin-ME EGE luminescence; series mostly up to 11.4 µM
Summary of the method: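 Human CYP2D6 (5 nM) with 30 uM Luciferin-ME EGE (at Km) in 100 mM KPO4, compound preincubated 10 min, then NADPH regeneration system for 60 min at room temperature. Luciferin read by luminescence; normalized to 1.43 uM quinidine.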

[12] = biological target: Cytochrome P450 3A4 (Homo sapiens) (UniProt P08684); assay: qHTS Assay for Activators of Cytochrome P450 3A4 (AID 885; active means well fitted curve in the direction sought with a large enough effect; an effect the other way counts as inactive or inconclusive; further: nearly all actives have a fitted effect of over 65% in size); conditions: recombinant CYP3A4, Luciferin-PPXE luminescence, 60 min; series mostly up to 57.1 µM
Summary of the method: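 Quantitative HTS format: compounds preincubated with 20nM human CYP3A4 and Luciferin-PPXE substrate at KM, reaction started by NADPH regeneration, stopped after 60 min, luciferase luminescence read 20 min later.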

Sequence of Glucocorticoid receptor (Homo sapiens) (P04150 whole entry, looked up, the tested form may be a part): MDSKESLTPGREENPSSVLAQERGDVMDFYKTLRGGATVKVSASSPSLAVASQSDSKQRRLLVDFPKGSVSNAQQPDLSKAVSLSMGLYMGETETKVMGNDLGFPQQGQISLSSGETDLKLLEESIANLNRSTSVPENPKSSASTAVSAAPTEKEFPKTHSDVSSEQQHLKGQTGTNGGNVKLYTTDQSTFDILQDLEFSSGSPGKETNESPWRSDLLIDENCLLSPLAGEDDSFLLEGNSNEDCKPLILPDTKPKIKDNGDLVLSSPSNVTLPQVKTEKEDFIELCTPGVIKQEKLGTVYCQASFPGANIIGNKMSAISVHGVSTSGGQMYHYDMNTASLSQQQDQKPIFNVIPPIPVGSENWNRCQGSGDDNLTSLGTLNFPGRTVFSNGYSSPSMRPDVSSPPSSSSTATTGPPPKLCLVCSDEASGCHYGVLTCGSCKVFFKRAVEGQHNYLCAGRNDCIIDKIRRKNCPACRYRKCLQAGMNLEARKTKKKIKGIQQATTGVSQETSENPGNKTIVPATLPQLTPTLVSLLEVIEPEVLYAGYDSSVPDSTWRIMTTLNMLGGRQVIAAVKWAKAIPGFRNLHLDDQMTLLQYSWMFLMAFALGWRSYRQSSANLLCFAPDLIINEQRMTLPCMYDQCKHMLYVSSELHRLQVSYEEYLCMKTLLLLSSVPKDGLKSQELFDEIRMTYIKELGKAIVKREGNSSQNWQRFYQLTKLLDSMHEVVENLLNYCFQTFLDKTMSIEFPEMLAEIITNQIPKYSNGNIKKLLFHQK
Sequence of Cytochrome P450 2C19 (Homo sapiens) (P33261 whole entry, looked up): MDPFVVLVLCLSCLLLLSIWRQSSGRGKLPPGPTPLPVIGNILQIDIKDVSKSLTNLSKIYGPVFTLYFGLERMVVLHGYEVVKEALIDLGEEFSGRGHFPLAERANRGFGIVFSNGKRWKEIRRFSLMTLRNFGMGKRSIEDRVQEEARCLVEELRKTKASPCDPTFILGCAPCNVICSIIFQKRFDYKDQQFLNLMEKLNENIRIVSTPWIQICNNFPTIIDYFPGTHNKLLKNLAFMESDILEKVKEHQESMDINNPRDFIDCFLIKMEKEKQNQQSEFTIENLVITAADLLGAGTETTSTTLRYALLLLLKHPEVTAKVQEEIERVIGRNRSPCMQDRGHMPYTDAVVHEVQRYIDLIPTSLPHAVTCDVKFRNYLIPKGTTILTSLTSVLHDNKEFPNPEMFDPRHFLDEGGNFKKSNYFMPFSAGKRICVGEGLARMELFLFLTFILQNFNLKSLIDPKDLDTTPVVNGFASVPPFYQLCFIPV
Sequence of Cytochrome P450 2D6 (Homo sapiens) (P10635 whole entry, looked up): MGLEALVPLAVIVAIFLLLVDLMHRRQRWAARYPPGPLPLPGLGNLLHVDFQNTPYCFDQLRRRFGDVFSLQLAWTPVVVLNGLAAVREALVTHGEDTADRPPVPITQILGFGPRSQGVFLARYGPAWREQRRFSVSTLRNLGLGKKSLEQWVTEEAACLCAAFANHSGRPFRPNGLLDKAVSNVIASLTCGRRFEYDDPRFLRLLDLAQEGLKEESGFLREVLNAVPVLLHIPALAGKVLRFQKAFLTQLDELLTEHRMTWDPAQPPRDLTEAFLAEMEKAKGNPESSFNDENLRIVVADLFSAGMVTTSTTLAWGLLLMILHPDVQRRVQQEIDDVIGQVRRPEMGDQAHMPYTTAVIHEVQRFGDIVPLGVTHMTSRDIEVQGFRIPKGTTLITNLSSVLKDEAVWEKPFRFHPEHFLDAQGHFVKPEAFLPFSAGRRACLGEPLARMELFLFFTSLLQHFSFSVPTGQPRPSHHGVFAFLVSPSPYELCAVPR
Sequence of Lysosomal acid glucosylceramidase (Homo sapiens) (P04062 whole entry, looked up): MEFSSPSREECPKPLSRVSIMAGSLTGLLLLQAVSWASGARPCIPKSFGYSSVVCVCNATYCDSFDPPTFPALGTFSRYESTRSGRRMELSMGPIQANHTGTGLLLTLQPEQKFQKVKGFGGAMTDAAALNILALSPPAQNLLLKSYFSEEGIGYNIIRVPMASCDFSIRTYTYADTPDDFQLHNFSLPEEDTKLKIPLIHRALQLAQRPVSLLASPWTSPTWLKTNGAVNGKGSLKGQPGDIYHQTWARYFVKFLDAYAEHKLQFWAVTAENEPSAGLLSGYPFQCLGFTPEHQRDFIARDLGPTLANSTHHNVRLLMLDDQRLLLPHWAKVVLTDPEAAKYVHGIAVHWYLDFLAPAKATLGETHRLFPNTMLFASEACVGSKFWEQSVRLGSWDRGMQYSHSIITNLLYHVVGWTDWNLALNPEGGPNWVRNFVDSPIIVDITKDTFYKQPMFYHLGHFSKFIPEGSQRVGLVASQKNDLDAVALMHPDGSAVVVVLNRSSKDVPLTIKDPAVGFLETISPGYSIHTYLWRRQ
Sequence of 3',5'-cyclic-AMP phosphodiesterase 4B (Homo sapiens) (Q07343 whole entry, looked up): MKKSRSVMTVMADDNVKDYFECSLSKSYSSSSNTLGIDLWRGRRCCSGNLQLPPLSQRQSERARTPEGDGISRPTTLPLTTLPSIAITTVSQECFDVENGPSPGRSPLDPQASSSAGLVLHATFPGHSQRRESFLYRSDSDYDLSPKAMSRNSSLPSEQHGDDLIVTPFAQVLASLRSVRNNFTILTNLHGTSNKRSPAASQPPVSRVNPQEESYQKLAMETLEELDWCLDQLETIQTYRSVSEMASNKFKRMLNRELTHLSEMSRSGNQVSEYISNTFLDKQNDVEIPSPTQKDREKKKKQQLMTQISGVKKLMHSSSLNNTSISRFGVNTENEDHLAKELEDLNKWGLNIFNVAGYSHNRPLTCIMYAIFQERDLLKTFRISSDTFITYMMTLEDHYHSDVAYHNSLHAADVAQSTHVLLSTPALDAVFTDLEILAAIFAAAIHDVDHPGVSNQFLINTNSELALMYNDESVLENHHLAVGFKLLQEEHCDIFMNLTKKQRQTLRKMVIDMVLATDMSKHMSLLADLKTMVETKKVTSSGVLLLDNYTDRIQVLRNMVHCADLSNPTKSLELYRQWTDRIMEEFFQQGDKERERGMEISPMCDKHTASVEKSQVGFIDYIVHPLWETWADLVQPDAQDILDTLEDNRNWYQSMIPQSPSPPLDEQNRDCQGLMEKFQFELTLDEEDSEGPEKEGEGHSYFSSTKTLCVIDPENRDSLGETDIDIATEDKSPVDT
Sequence of Cytochrome P450 1A2 (Homo sapiens) (P05177 whole entry, looked up): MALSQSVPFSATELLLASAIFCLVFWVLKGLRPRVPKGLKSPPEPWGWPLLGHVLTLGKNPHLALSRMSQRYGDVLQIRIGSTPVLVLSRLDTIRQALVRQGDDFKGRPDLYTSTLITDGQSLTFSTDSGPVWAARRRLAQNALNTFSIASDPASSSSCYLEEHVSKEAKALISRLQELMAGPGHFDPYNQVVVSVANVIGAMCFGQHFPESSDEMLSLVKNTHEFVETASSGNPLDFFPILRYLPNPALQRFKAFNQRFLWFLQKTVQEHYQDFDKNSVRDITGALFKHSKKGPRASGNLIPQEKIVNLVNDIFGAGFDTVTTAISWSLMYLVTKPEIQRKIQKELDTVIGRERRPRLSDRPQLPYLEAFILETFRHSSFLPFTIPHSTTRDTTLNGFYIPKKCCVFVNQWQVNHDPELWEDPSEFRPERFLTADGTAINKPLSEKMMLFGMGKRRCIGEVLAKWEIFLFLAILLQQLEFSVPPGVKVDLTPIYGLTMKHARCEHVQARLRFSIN
Sequence of Cytochrome P450 3A4 (Homo sapiens) (P08684 whole entry, looked up): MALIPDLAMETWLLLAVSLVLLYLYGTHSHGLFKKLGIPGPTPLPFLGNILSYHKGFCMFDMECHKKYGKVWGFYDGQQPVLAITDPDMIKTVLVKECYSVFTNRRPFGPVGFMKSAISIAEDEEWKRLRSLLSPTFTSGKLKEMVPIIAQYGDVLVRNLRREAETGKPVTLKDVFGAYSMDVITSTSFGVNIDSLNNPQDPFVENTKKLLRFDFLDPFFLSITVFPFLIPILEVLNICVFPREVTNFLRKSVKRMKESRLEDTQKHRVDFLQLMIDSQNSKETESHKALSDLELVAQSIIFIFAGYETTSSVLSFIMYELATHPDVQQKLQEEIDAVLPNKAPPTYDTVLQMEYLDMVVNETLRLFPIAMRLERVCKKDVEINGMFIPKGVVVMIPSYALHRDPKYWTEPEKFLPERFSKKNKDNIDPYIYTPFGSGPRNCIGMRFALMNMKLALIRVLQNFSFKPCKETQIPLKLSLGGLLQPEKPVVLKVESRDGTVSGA

## C[C@@]12Cc3cnc(-c4ccccc4)nc3C[C@@H]1CC[C@@H]1[C@H]3CC[C@@](C)(O)[C@]3(C)CC[C@@H]12
[1]
  Potency: > 11.4 µM
[2]
  activity change, negative = inhibition: 5.09%
[3]
  activity change, negative = inhibition: -13.1%
[4]
  activity, negative = inhibition: 1.77%
[5]
  Potency: > 46 µM
[6]
  Potency: > 9.22 µM
[7]
  activity change, negative = inhibition: 3.79% [at 11.4 µM]
[8]
  outcome: inactive

## COc1ccc(C[C@@H]2C(=O)N[C@H](C)C(=O)N(C)[C@@H]3C(=O)N(C)[C@@H](Cc4ccc(O)c(c4)Oc4ccc(cc4)[C@H]3O)C(=O)N[C@@H](C)C(=O)N[C@H](C)C(=O)N2C)cc1
[1]
  Potency: > 11.4 µM
[2]
  activity change, negative = inhibition: -121% (active)
[3]
  activity change, negative = inhibition: -133% (active)
[4]
  activity, negative = inhibition: -105% (active)
[5]
  Potency: > 46 µM
[6]
  Potency: > 9.22 µM
[7]
  activity change, negative = inhibition: 3.04% [at 11.4 µM]
[8]
  outcome: inactive

## O=C1N[C@@]2(CN3CCC2CC3)C(=O)N1CN(Cc1ccccc1)c1ccccc1
[1]
  Potency: > 11.4 µM
[2]
  activity change, negative = inhibition: -6.81%
[3]
  activity change, negative = inhibition: 6.45%
[4]
  activity, negative = inhibition: -6.68%
[5]
  Potency: > 46 µM
[6]
  Potency: > 9.22 µM
[7]
  activity change, negative = inhibition: 4.81% [at 11.4 µM]
[8]
  outcome: inactive

## FC(F)(F)c1nc2ccc(SSc3ccc4nc(C(F)(F)F)[nH]c4c3)cc2[nH]1
[1]
  Potency: > 11.4 µM
[2]
  activity change, negative = inhibition: -1.24%
[9]
  Potency: 0.501 µM (active)
[5]
  Potency: > 46 µM
[7]
  activity change, negative = inhibition: 12.4% [at 11.4 µM]
[8]
  outcome: inactive
[10]
  Potency: 5.01 µM (active)

## N#CS.N=C=S.N=C=S.[Cu].[NH2-].[NH2-].[NH2-].[NH2-].c1ccc2ncccc2c1
[1]
  Potency: > 11.4 µM
[2]
  activity change, negative = inhibition: -1.15%
[3]
  activity change, negative = inhibition: 0.5%
[4]
  activity, negative = inhibition: -4.61%
[5]
  Potency: > 46 µM
[6]
  Potency: > 9.22 µM
[7]
  activity change, negative = inhibition: 0.42% [at 11.4 µM]
[8]
  outcome: inactive

## CC1(C)N=C(N)N=C(N)N1c1cccc(C(=O)Nc2ccc(S(=O)(=O)F)cc2)c1
[1]
  Potency: > 11.4 µM
[2]
  activity change, negative = inhibition: -0.165%
[9]
  Potency: inactive
[4]
  activity, negative = inhibition: 9.13%
[5]
  Potency: > 46 µM
[6]
  Potency: > 9.22 µM
[8]
  outcome: inactive
[11]
  Potency: 2 µM (active)

## Nc1nc(N)c(N=Nc2ccc([As](=O)(O)O)cc2)c(=O)[nH]1
[1]
  Potency: > 11.4 µM
[2]
  activity change, negative = inhibition: 6.48%
[3]
  activity change, negative = inhibition: 5.43%
[4]
  activity, negative = inhibition: 0.893%
[5]
  Potency: > 46 µM
[6]
  Potency: > 9.22 µM
[7]
  activity change, negative = inhibition: 5.04% [at 11.4 µM]
[8]
  outcome: inactive

## COc1cc2cc(c1Cl)N(C)C(=O)C[C@H](OC(=O)C(C)C)[C@]1(C)O[C@@H]1[C@@H](C)[C@H]1C[C@](O)(NC(=O)O1)[C@@H](OC)/C=C\C=C(\C)C2
[1]
  Potency: > 11.4 µM
[2]
  activity change, negative = inhibition: 23.1%
[9]
  Potency: inactive
[4]
  activity, negative = inhibition: 6.86%
[5]
  Potency: 0.278 µM (active)
[8]
  outcome: inactive
[11]
  Potency: inactive
[10]
  Potency: inactive

## C[C@]12CN(CC[N+](C)(C)C)C[C@]1(C)[C@@H]1CC[C@@H]2O1
[1]
  Potency: 6.39 µM (active)
[2]
  activity change, negative = inhibition: 12.6%
[3]
  activity change, negative = inhibition: 10.2%
[4]
  activity, negative = inhibition: -6.86%
[5]
  Potency: > 46 µM
[6]
  Potency: > 9.22 µM
[7]
  activity change, negative = inhibition: -2.5% [at 11.4 µM]
[8]
  outcome: inactive

## O=C(Oc1ccc(S(=O)(=O)F)cc1F)c1ccccc1Cl
[1]
  Potency: > 11.4 µM
[2]
  activity change, negative = inhibition: -4.95%
[3]
  activity change, negative = inhibition: 5.76%
[4]
  activity, negative = inhibition: -0.302%
[5]
  Potency: > 46 µM
[6]
  Potency: > 9.22 µM
[7]
  activity change, negative = inhibition: 2.49% [at 11.4 µM]
[8]
  outcome: inactive

## c1cc(C2N3CCCN2CC3)ccn1 (stereo not drawn)
[1]
  Potency: > 11.4 µM
[2]
  activity change, negative = inhibition: 2.62%
[9]
  Potency: 1.26 µM (active)
[4]
  activity, negative = inhibition: 3.03%
[5]
  Potency: > 46 µM
[6]
  Potency: > 9.22 µM
[7]
  activity change, negative = inhibition: 2.87% [at 11.4 µM]
[8]
  outcome: inactive
[10]
  Potency: inactive

## c1ccc2c([C@@H]3CCN(CCN4CCOCC4)C3)c[nH]c2c1
[1]
  Potency: > 11.4 µM
[2]
  activity change, negative = inhibition: -11.8%
[9]
  Potency: inactive
[4]
  activity, negative = inhibition: 0.702%
[5]
  Potency: > 46 µM
[7]
  activity change, negative = inhibition: 3.19% [at 11.4 µM]
[8]
  outcome: inactive

## O=C(O)/C=C\c1ccc[c]([Sb](=[O])([OH])[OH])c1
[1]
  Potency: > 11.4 µM
[2]
  activity change, negative = inhibition: -8.12%
[3]
  activity change, negative = inhibition: 12.6%
[4]
  activity, negative = inhibition: -20.4%
[5]
  Potency: > 46 µM
[6]
  Potency: > 9.22 µM
[7]
  activity change, negative = inhibition: 3.13% [at 11.4 µM]
[8]
  outcome: inactive

## NCCSC(c1ccccc1)c1ccccc1
[1]
  Potency: > 11.4 µM
[2]
  activity change, negative = inhibition: 6.46%
[9]
  Potency: 1.58 µM (active)
[5]
  Potency: > 46 µM
[6]
  Potency: > 9.22 µM
[7]
  activity change, negative = inhibition: 1.83% [at 11.4 µM]
[8]
  outcome: inactive
[12]
  activity change, positive = activation: -39.5% [at 11.4 µM]
[11]
  Potency: 0.794 µM (active)
[10]
  Potency: 1.26 µM (active)
